SMILES strings stand for the structures. The source made the active and inactive calls. Unless noted, how the calls were made is not given here.

In PubChem BioAssay one finds composite z-score and z-score data, which are given here for five compounds.

In test [1] the test system is Wnt5a (protein binding on small-molecule microarray). Description: small molecules binding Wnt5a protein – biophysical, small-molecule microarray, 635/667 nm fluorescence, primary screen (AID 1142).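 Further: fluorescence read at 667 nm with signal to noise per printed feature.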 Particulars: 635 nm fluorescence, higher = more signal.
Test [2] is described as follows: ATP-based viability of Huh7 replicon cells – cell-based, CellTiter-Glo luminescence, basal, 48 h, cytotoxicity control for HCV replication inhibitor project, primary screen (AID 1143).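 Further: Huh7 hepatoma cells carrying a hepatitis C replication reporter with no stimulus; test concentration not given here.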 Particulars: higher = more signal, called active from +8 up or from −8 down. (In general: Replicon systems follow genome replication, usually without infectious particles.)
The nature of test [3]: Pseudomonas biofilm growth suppression – PAO1 strain, BacTiter-Glo luminescence, LB-PBS, primary screen (AID 1144). The settings on record: P. aeruginosa PAO1 biofilm, 12 h, higher = more signal.
A short description of test [4]: basal CRE-LacZ reporter activity in PC12 – cell-based, unstimulated, primary screen (AID 1145). Particulars: no forskolin, luminescence, 4.5 h, higher = more signal, called active from +8 up or from −8 down.
The nature of test [5]: forskolin-driven CRE-LacZ activity in PC12 – cell-based, CRE-LacZ reporter, forskolin-stimulated, primary screen (AID 1146).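 Further: PC12 cells with 6xCRE LacZ reporter stimulated by forskolin 10 µM; beta-galactosidase reporter signal reflecting CREB driven transcription.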 The settings on record: luminescence, 4.5 h, higher = more signal, called active from +8 up or from −8 down.
The target in test [6] is Streptavidin (Streptomyces avidinii) (UniProt P22629). Description: compounds binding control protein streptavidin – biophysical, small-molecule microarray, 635/667 nm fluorescence, artefact control for SMM compound annotation, primary screen (AID 1147).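 Further: signal reflects streptavidin binding to arrayed compounds as a control protein.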 The settings on record: higher = more signal.
The nature of test [7]: probe aInhba binding on compound microarray – biochemical, small-molecule microarray, 635/667 nm fluorescence, primary screen (AID 1148).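 Further: score merges 667nm spot fluorescence with signal-to-noise for antibody binding to printed compounds.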 Particulars: higher = more signal.
Test [8] has as its target Torsin-1A (Homo sapiens) (UniProt O14656). Description: TOR1A wild-type binding on microarray – cell lysate, small-molecule microarray, lysate, 635/667 nm, primary screen (AID 1149). Particulars: COS7 hTOR1A-WT lysate, 635 nm fluorescence, higher = more signal.
For test [9] the target is unchanged. Description: torsin A mutant lysate binding on microarrays – cell lysate, small-molecule microarray, COS7 lysate, 635/667 nm fluorescence, primary screen (AID 1150).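 Further: score pools 667 nm emission and signal to noise measuring lysate protein binding.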 Particulars: COS7 hTOR1A mutant lysate, 635 nm fluorescence, higher = more signal.
For test [10], the system named is Sonic hedgehog protein (Shh). Description: Sonic hedgehog microarray binding compounds – biochemical, small-molecule microarray, 635/667 nm fluorescence, primary screen (AID 1151).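 Further: Shh protein binding to compounds spotted on small-molecule microarray slides; score combines spot fluorescence intensity with signal-to-noise across triplicate slides.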 The settings on record: 635 nm fluorescence, higher = more signal.
Test [11] can be described thus: optical density shifts of acrAB sulA E. coli – strain DRC41, OD650, 48 h, E. coli filamentation inducer project, primary screen (AID 1152).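 Further: E. coli MC1000 strain DRC41 lacking acrAB efflux pump and sulA.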 The settings on record: higher = more signal, called active from +8 up or from −8 down.
Test [12] can be described thus: probe aLefty1 binding on compound microarray – biochemical, small-molecule microarray, 635/667 nm fluorescence, primary screen (AID 1153).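 Further: score merges spot fluorescence with signal-to-noise ratio from the scanned slide images.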 Particulars: higher = more signal.
Test [13] can be described thus: plasmodial surface anion channel blockers, osmotic lysis – cell-based, P. falciparum Indochina, OD700, 1 h, primary screen (AID 1154). The settings on record: P. falciparum Indochina infected RBC osmotic lysis, higher = more signal, called active from +8 up or from −8 down.
Test [14] in a line: plasmodial surface anion channel blockers, osmotic lysis – cell-based, P. falciparum Indochina, OD700, 2 h, primary screen (AID 1155).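 Further: lysis reports solute entry through the parasite surface anion channel PSAC.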 The settings on record: P. falciparum Indochina infected erythrocytes, higher = more signal, called active from +8 up or from −8 down.
Test [15] in a line: changes in parasitized red cell lysis, either direction – P. falciparum Indochina, OD700, 3 h, PSAC antagonist project, primary screen (AID 1156). The settings on record: P. falciparum-infected erythrocytes, osmotic lysis, higher = more signal, called active from +8 up or from −8 down.
The nature of test [16]: plasmodial surface anion channel blockers, osmotic lysis – cell-based, P. falciparum Indochina, OD700, 18 h, primary screen (AID 1157). Particulars: P. falciparum Indochina infected erythrocytes, osmotic lysis OD700, 18 h; higher = more signal, called active from +8 up or from −8 down.
The nature of test [17]: S6 kinase pathway phospho-S6 level changes – cell-based, A549, cytoblot, luminescence, serum-stimulated, primary screen (AID 1158).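 Further: serum-stimulated A549 lung adenocarcinoma cells; signal is phosphorylated S6 detected by cytoblot immunostaining with HRP secondary.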 Particulars: 5 h, higher = more signal.
Test [18] deals with NADPH oxidase 2 (Homo sapiens) (UniProt P04839). Description: compounds shifting NOX2 Amplex Red fluorescence – cell-based, HEK293-NOX2, PMA-stimulated, NOX inhibitor project, primary screen (AID 1159). Further: test concentration not given here. The settings on record: 45 min, higher = more signal, called active from +8 up or from −8 down.
Test [19] deals with NADPH oxidase 4 (Homo sapiens) (UniProt Q9NPH5). Description: compounds shifting NOX4 Amplex Red fluorescence – cell-based, HEK293-NOX4, tetracycline-induced, NOX inhibitor project, primary screen (AID 1160). Particulars: HEK293-NOX4, Amplex Red H2O2 fluorescence, 45 min; higher = more signal, called active from +8 up or from −8 down.
Test [20] addresses NADPH oxidase 5 (Homo sapiens) (UniProt Q96PH1). Description: compounds shifting NOX5 Amplex Red fluorescence – cell-based, HEK293-NOX5, NOX inhibitor project, primary screen (AID 1161). Particulars: HEK293-NOX5, ionomycin, 45 min, higher = more signal.

Chain of NADPH oxidase 2 (Homo sapiens) (P04839 whole entry, looked up): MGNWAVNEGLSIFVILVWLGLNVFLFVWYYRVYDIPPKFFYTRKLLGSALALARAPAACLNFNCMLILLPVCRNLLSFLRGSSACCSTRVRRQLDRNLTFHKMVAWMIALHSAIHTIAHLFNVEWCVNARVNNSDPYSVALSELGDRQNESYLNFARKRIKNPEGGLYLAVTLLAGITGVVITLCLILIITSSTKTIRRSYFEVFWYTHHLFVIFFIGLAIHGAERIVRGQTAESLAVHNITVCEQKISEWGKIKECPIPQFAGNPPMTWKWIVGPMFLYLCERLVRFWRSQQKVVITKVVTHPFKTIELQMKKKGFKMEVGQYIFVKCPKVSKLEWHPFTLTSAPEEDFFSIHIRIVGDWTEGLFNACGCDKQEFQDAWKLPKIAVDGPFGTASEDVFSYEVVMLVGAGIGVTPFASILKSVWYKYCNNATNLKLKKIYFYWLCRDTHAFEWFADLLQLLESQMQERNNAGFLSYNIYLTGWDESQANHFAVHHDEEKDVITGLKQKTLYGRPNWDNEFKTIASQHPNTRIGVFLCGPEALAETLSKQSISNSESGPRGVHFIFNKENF
Chain of NADPH oxidase 4 (Homo sapiens) (Q9NPH5 whole entry, looked up): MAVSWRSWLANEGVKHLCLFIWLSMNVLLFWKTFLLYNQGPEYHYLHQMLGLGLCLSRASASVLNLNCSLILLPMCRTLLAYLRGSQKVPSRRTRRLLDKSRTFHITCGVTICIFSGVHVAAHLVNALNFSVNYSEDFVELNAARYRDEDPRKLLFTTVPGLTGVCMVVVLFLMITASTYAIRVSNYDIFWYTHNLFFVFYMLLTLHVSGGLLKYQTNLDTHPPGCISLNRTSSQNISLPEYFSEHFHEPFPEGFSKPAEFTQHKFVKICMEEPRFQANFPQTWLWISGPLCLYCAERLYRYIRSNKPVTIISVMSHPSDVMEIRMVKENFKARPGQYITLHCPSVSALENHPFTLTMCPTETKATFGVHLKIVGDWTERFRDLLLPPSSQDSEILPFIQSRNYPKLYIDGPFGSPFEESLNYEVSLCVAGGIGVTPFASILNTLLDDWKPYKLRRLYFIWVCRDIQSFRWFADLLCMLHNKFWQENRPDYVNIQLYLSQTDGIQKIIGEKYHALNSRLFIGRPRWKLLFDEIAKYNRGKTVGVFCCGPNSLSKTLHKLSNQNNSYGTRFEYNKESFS
Chain of NADPH oxidase 5 (Homo sapiens) (Q96PH1 whole entry, looked up): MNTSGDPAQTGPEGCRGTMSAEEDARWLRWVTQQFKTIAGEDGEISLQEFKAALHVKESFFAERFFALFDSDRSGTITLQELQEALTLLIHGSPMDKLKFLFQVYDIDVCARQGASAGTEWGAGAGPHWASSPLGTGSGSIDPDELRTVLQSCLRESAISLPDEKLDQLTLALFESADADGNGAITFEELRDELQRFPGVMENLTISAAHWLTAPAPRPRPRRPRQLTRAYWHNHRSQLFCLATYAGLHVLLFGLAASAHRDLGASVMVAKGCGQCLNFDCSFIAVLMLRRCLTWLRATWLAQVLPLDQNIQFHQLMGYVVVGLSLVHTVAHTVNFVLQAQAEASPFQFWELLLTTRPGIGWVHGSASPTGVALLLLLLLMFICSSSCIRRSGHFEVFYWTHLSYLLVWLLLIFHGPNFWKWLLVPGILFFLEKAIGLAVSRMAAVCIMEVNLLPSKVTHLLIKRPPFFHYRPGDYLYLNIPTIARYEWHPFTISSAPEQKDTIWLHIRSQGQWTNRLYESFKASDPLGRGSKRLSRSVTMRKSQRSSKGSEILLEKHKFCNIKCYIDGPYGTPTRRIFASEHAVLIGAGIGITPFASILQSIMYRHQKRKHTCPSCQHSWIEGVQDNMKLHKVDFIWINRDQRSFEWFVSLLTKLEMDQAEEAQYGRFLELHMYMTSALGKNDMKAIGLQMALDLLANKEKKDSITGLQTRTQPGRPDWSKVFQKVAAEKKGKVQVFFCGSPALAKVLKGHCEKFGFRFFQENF
Chain of Torsin-1A (Homo sapiens) (O14656 whole entry, looked up): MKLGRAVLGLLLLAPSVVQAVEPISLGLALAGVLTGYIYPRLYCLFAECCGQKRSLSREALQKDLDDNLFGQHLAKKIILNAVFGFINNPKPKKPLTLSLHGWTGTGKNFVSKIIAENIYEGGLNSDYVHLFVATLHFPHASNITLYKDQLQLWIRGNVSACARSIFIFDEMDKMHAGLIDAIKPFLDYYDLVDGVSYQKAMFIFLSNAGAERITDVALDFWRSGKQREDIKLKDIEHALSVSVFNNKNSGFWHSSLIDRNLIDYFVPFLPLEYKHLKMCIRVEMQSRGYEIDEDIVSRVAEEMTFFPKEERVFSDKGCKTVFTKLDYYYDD
Chain of Streptavidin (Streptomyces avidinii) (P22629 whole entry, looked up): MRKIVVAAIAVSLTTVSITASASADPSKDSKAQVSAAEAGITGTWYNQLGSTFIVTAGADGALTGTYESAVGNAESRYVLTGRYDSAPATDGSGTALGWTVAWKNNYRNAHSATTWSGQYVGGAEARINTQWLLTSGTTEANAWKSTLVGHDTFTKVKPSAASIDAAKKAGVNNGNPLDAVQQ

Consider `C#CCCCON=C1C[C@@H](O)[C@@H](O)[C@@H]2[C@@H]3C(=O)N([C@@H](C)c4ccccc4)C(=O)[C@@H]3CC[C@H]12`, for which the composite z-score in [1] was -0.216; in test [6], 0.029; in test [7] it was -0.128; in test [8] it was 0.258; in test [9], 0.126; in test [10] it was 0.552. The same compound yielded a composite z-score in test [12] of 0.75. Also, the z-score in test [2] was -3.38 (inactive); in [3], -0.0158 (inactive); in test [4], 2.61 (inactive); in [5], -0.428 (inactive); in test [11], -1.08 (inactive); in [13], 0.553 (inactive). For the same compound, the z-score is -0.645 (inactive) in test [14]; -0.318 (inactive) in test [15]; -2.13 (inactive) in test [16]; -0.235 in test [17]; -0.599 (inactive) in test [18]; -1.21 (inactive) in test [19]. For the same compound, in [20], the z-score turned out to be 0.579.
With `C#CCCCON=C1C[C@@H](O)[C@@H](O)[C@@H]2[C@@H]3C(=O)N(c4cccc(Oc5ccccc5)c4)C(=O)[C@@H]3CC[C@@H]12`, the composite z-score in [1] is 0.0741; in test [6] it was 0.766; in test [7], -0.128; in [8] it was -0.0313; in [9] it was 0.112; in test [10], 0.277. The composite z-score in test [12] was -0.0929. The z-score was 0.317 (inactive) in [2]; 0.000705 (inactive) in [3]; 2.16 (inactive) in test [4]; 0.427 (inactive) in test [5]; -0.164 (inactive) in test [11]; 2.87 (inactive) in test [13]. Further, the z-score in test [14] was 1.29 (inactive); in test [15], 1.24 (inactive); in [16] it was 0.354 (inactive); in test [17] it was -0.512; in test [18], -2.13 (inactive); in test [19], -0.598 (inactive). The z-score in test [20] is -0.786.
On to `COC(=O)[C@H](C)NC(=O)CCC1CC(OC(=O)NCCc2ccc(F)cc2)CC2(CCCC(COC(=O)NCCc3ccc(Cl)cc3)O2)O1` (stereo not given in full), for which the composite z-score in [1] is 0.606; in test [6], 1.07; in [7], -0.0937; in test [8], 2.31; in test [9], -0.177; in test [10], 1.31. This compound showed a composite z-score in [12] of -0.0464. For the same compound, the z-score in [2] is -0.195 (inactive); in [3], -0.739 (inactive); in test [4], -0.0732 (inactive); in test [5], -0.195 (inactive); in test [11], 0.954 (inactive); in test [13], 1.83 (inactive). In addition, the z-score was 0.316 (inactive) in test [14]; -0.0413 (inactive) in test [15]; 0.2 (inactive) in test [16]; 0.0808 in [17]; 0.431 (inactive) in test [18]; 0.778 (inactive) in test [19]. The z-score in [20] was 0.612.
In the case of `COCCOC(=O)N1C(=O)[C@@]2(c3cc(C#CC4(O)CCCCCC4)ccc31)[C@H](c1ccc(OCCO)cc1)N1[C@H](c3ccccc3)[C@H](c3ccccc3)OC(=O)[C@H]1[C@@H]2C(=O)NC[C@H](O)c1ccccc1`, the composite z-score in [1] was 0.524; in test [6], 0.246; in test [7] it was 0.0658; in [8] it was 0.225; in [9] it was 0.514; in test [10], 1.23. In test [12], the composite z-score is 0.43. The z-score in test [2] is -5.42 (inactive); in test [3], -0.903 (inactive); in test [4], -0.61 (inactive); in [5], 0.753 (inactive); in test [11], 1.02 (inactive); in test [13], 2.18 (inactive). In addition, the z-score in test [14] was 0.524 (inactive); in test [15], 0.735 (inactive); in test [16], -0.494 (inactive); in [17] it was 1.47; in [18], 1.79 (inactive); in test [19] it was 0.858 (inactive). For the same compound, in test [20], the z-score was -1.31.
With `CC=CC1=C(CO)[C@H](O)[C@H]2O[C@H]2[C@H]1O`, the composite z-score in test [1] was 0.261; in test [6], 0.082; in test [7] it was -0.0719; in test [8], 0.769; in test [9], -0.0205; in test [10], 1.14. This compound also returned a composite z-score in test [12] of -0.45. For the same compound, the z-score is 0.678 (inactive) in test [2]; 1.58 (inactive) in test [3]; 0.292 (inactive) in test [4]; 0.798 (inactive) in test [5]; -0.147 (inactive) in test [11]; -0.528 (inactive) in [13]. Also, the z-score is -0.52 (inactive) in test [14]; -0.382 (inactive) in test [15]; -0.342 (inactive) in [16]; 0.318 in test [17]; 1.94 (inactive) in test [18]; -1.82 (inactive) in test [19]. The z-score in test [20] was -0.768.
